According to the supplement of paper PMC10849652:
The full data set covers some 8,800 targets. This sample favours those with a hit. About 0.5% of all pairs of compound and target were hits.

Columns and labels:
Assay in all cases: log2 fold change, soluble protein after heating vs DMSO (PISA); higher = thermal stabilisation; K562 lysate, 10 uM; active = over 0.2 and 3.5 SD of the protein, either way, in both replicates (recomputed)
[1] = compound: Cc1cn(-c2cc(NC(=O)c3ccc(C)c(Nc4nccc(-c5cccnc5)n4)c3)cc(C(F)(F)F)c2)cn1 [nilotinib]
Summary of the method: (§1)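 Dounce homogenisation of K562 pellets in PBS pH 7.4 with 1 mM MgCl2 produced a crude extract, used at 1 mg/mL protein. Exposure to 10 μM compound lasted 30 min, and aliquots were then heated for 3 min across 48°C-58°C, pooled and brought to 0.5% NP-40 at 4°C. The supernatant after 21,000xg for 90 min was quantified by TMTpro 16plex LC-MS/MS with channel sums equalised. Duplicate values are given as log-two fold change in thermal stability relative to solvent controls.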

[2] = compound: Cc1nc(Nc2n[nH]c3c2CN(C(=O)N[C@H](CN(C)C)c2ccccc2)C3(C)C)c2sccc2n1
Summary of the method: as §1

[3] = compound: Cc1nc(Nc2ncc(C(=O)Nc3c(C)cccc3Cl)s2)cc(N2CCN(CCO)CC2)n1 [dasatinib]
Summary of the method: as §1

[4] = compound: Cc1ncc(-c2ccnc(Nc3ccc(S(C)(=O)=O)cc3)n2)n1C(C)C
Summary of the method: as §1

[5] = compound: Cn1cc(-c2ccc3c(c2)CCN3C(=O)Cc2cccc(C(F)(F)F)c2)c2c(N)ncnc21
Summary of the method: as §1

[6] = compound: Cn1cc(CNCC2CCN(c3ncc(C(=O)NO)cn3)CC2)c2ccccc21 [quisinostat]
Summary of the method: as §1

[7] = compound: Cn1cncc1[C@@](N)(c1ccc(Cl)cc1)c1ccc2c(c1)c(-c1cccc(Cl)c1)cc(=O)n2C [tipifarnib]
Summary of the method: as §1

[8] = compound: NC(=O)Nc1cc(-c2cccc(F)c2)sc1C(=O)N[C@H]1CCCNC1
Summary of the method: as §1

[9] = compound: NC(=O)c1cnc(N[C@@H]2CCCC[C@@H]2N)nc1Nc1cccc(-n2nccn2)c1
Summary of the method: as §1

[10] = compound: NC1(c2ccc(-c3nc4ccn5c(=O)[nH]nc5c4cc3-c3ccccc3)cc2)CCC1
Summary of the method: as §1

Measured: log2 fold change

EED, A0A5F9ZI63
inactive: [1] -0.019 | [2] 0.035 | [3] -0.022 | [4] -0.005 | [5] -0.027 | [6] 0 | [7] 0.006 | [8] 0.026 | [9] -0.006 | [10] -0.015

FBXO22 (UniProt Q8NEZ5)
inactive: [1] 0.005 | [2] 0.021 | [3] -0.028 | [4] -0.036 | [5] 0.025 | [6] -0.047 | [7] 0.034 | [8] 0.012 | [9] -0.007 | [10] -0.016

FAM76B (UniProt Q5HYJ3)
inactive: [1] -0.044 | [2] 0.019 | [3] 0.093 | [4] -0.004 | [5] 0.005 | [6] -0.028 | [7] -0.019 | [8] -0.032 | [9] -0.026 | [10] -0.07

EP300 (UniProt Q09472)
inactive: [1] 0.036 | [2] 0.037 | [3] -0.028 | [4] 0.081 | [5] 0.007 | [6] 0.03 | [7] -0.043 | [8] 0.036 | [9] 0.023 | [10] 0.046

EDC3 (UniProt Q96F86)
inactive: [1] 0.045 | [2] 0.016 | [3] -0.022 | [4] -0.031 | [5] 0.004 | [6] -0.006 | [7] -0.069 | [8] -0.019 | [9] -0.014 | [10] 0.017

EXOC3 (UniProt O60645)
inactive: [1] -0.013 | [2] 0.012 | [3] -0.06 | [4] 0.039 | [5] 0.021 | [6] -0.115 | [7] -0.018 | [8] 0.063 | [9] 0.005 | [10] -0.005

GEMIN4 (UniProt P57678)
Chain of UniProt P57678 (P57678 whole entry, looked up): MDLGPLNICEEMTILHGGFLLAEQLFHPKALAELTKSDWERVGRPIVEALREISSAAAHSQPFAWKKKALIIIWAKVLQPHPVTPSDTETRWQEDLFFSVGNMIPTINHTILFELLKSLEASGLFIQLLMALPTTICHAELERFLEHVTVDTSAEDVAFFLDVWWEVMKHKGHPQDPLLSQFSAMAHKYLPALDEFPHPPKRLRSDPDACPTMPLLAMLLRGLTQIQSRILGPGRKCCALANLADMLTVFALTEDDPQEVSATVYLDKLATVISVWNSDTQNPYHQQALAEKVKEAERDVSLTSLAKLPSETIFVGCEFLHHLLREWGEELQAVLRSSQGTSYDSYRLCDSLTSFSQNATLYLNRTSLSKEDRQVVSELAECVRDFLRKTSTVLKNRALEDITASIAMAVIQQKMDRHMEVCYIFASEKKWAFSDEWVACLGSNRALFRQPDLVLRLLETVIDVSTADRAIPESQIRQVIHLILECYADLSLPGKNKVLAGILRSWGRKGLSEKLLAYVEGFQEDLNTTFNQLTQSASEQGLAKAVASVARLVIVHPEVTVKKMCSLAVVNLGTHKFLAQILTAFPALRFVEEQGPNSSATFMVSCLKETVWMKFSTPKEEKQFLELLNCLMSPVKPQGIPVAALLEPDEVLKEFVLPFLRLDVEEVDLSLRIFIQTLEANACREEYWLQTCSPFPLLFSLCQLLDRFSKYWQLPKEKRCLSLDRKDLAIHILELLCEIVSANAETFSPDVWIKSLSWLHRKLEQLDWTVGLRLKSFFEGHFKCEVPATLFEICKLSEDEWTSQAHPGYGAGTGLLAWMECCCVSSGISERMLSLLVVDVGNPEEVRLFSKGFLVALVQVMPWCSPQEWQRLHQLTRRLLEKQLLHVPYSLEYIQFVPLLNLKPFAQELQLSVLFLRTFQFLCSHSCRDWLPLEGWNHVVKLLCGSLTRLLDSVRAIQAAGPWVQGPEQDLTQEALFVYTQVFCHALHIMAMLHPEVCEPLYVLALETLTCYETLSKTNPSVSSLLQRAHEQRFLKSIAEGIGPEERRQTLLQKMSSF
inactive: [1] -0.001 | [2] -0.014 | [3] -0.047 | [4] -0.001 | [5] 0.101 | [6] -0.056 | [7] 0.006 | [8] 0.077 | [9] -0.001 | [10] -0.097

FOXJ3 (UniProt Q9UPW0)
inactive: [1] 0.156 | [2] -0.053 | [3] -0.013 | [4] -0.008 | [5] -0.063 | [6] -0.055 | [7] -0.017 | [8] 0.042 | [9] 0.017 | [10] -0.115

FMNL2 isoform 3 (UniProt Q96PY5)
Chain of UniProt Q96PY5 (Q96PY5 whole entry, looked up): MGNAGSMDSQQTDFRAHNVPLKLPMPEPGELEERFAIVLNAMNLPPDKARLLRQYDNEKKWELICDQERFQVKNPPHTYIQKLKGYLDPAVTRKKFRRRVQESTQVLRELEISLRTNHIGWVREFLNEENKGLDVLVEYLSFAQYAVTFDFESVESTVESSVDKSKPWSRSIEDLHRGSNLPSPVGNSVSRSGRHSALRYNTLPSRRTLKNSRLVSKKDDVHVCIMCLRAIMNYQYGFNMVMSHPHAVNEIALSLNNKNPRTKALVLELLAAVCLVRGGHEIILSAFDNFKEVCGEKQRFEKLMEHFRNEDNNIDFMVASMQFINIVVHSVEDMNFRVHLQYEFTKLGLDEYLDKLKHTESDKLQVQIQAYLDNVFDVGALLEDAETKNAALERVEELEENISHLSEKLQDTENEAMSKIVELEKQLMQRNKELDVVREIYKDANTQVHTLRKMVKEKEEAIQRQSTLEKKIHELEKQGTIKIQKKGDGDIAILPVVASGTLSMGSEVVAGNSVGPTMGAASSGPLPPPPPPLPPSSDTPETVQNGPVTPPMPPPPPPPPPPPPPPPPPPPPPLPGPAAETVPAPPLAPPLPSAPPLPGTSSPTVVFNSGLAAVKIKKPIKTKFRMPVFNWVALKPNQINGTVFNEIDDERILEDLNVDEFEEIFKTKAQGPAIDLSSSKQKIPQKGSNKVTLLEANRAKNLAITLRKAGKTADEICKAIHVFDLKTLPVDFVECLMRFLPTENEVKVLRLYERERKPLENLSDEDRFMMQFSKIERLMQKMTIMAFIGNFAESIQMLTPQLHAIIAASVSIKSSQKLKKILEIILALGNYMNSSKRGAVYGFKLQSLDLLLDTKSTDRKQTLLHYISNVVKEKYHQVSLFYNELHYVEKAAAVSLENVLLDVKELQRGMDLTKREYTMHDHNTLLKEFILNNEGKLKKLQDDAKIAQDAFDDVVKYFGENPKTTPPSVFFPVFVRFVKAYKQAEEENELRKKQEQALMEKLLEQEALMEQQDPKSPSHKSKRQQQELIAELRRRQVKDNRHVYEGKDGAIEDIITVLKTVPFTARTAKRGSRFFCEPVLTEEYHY
inactive: [1] -0.1 | [2] -0.087 | [3] 0.101 | [4] -0.018 | [5] -0.028 | [6] -0.1 | [7] -0.012 | [8] -0.047 | [9] 0.002 | [10] -0.021

GCN1 (UniProt Q92616)
inactive: [1] 0.015 | [2] -0.017 | [3] -0.071 | [4] 0.001 | [5] 0.066 | [6] -0.072 | [7] -0.01 | [8] 0.047 | [9] 0.001 | [10] -0.037

FYCO1 isoform 4 (UniProt Q9BQS8)
inactive: [1] -0.02 | [2] -0.022 | [3] 0.011 | [4] 0.016 | [5] 0.031 | [6] -0.014 | [7] -0.012 | [8] 0.019 | [9] 0.015 | [10] -0.008

GEMIN2 (UniProt O14893)
inactive: [1] -0.019 | [2] 0.014 | [3] -0.03 | [4] 0.032 | [5] -0.033 | [6] 0.142 | [7] 0.059 | [8] 0.004 | [9] -0.039 | [10] 0.049

EIF3I (UniProt Q13347)
Chain of UniProt Q13347 (Q13347 whole entry, looked up): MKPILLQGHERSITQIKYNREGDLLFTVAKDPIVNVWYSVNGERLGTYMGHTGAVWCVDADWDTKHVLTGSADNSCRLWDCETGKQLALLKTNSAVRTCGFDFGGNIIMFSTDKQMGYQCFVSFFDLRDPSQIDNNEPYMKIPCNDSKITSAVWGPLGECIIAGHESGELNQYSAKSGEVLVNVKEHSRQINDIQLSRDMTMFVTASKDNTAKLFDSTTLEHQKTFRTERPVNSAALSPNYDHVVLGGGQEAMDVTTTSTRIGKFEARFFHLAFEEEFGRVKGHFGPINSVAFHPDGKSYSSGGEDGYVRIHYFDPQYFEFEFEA
inactive: [1] 0.022 | [2] -0.004 | [3] -0.018 | [4] 0.013 | [5] 0.044 | [6] -0.009 | [7] 0.018 | [8] 0.036 | [9] 0 | [10] -0.013

FPGT (UniProt O14772)
inactive: [1] -0.006 | [2] -0.004 | [3] -0.057 | [4] 0.029 | [5] -0.014 | [6] -0.105 | [7] -0.036 | [8] 0.046 | [9] 0.035 | [10] -0.03

EEF1A1P5 (UniProt Q5VTE0)
inactive: [1] -0.055 | [2] 0.005 | [3] -0.172 | [4] -0.083 | [5] 0.005 | [6] -0.054 | [7] 0.008 | [8] 0.016 | [9] 0.006 | [10] -0.013

GAPVD1 isoform 6 (UniProt Q14C86)
inactive: [1] 0.006 | [2] 0.005 | [3] -0.05 | [4] -0.005 | [5] 0.044 | [6] -0.029 | [7] -0.02 | [8] 0.032 | [9] 0.013 | [10] 0.026

DSTN (UniProt P60981)
Chain of UniProt P60981 (P60981 whole entry, looked up): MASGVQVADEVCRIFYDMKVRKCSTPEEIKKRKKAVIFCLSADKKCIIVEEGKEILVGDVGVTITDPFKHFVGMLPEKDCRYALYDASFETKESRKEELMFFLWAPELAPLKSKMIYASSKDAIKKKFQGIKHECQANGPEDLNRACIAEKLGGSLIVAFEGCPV
inactive: [1] 0.01 | [2] 0.012 | [3] -0.013 | [4] 0.009 | [5] 0.034 | [6] 0.045 | [7] -0.005 | [8] -0.022 | [9] 0.022 | [10] -0.008

G6PD isoform 2 (UniProt P11413)
inactive: [1] 0.013 | [2] -0.008 | [3] 0.01 | [4] -0.012 | [5] -0.01 | [6] -0.021 | [7] 0.016 | [8] 0.012 | [9] -0.035 | [10] 0.008

GCLM (UniProt P48507)
inactive: [1] -0.03 | [2] 0.016 | [3] -0.033 | [4] 0.013 | [5] 0.027 | [6] 0.016 | [7] 0.007 | [8] 0 | [9] -0.005 | [10] -0.005

GBA2 (UniProt Q9HCG7)
Chain of UniProt Q9HCG7 (Q9HCG7 whole entry, looked up): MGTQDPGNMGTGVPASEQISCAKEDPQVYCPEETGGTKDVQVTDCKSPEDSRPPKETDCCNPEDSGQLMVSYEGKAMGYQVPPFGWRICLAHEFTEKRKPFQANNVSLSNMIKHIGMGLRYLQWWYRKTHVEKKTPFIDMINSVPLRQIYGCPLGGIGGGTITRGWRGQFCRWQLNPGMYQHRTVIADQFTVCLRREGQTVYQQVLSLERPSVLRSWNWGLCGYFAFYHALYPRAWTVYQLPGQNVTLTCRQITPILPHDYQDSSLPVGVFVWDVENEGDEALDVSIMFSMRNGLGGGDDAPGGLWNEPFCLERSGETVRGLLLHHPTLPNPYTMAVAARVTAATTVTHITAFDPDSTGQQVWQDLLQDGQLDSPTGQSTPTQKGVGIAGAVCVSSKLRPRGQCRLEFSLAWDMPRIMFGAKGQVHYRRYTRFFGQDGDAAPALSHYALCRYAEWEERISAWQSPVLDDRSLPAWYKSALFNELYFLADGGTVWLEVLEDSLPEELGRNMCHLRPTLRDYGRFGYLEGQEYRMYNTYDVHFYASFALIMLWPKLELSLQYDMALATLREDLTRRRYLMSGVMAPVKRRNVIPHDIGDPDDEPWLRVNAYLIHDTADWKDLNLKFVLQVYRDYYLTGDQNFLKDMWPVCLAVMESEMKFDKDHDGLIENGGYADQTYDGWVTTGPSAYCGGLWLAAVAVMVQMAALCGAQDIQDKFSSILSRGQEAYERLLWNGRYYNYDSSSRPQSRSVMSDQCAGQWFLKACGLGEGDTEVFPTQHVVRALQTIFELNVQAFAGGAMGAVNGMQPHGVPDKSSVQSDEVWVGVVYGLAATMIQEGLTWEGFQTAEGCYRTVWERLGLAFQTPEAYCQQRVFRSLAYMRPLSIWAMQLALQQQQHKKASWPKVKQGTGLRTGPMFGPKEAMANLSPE
inactive: [1] -0.063 | [2] 0.114 | [3] 0.059 | [4] -0.079 | [5] 0.034 | [6] -0.101 | [7] -0.213 | [8] 0.023 | [9] 0.058 | [10] -0.074

DYNC1I2 isoform 5 (UniProt Q13409)
inactive: [1] 0.029 | [2] 0.016 | [3] 0.008 | [4] -0.003 | [5] 0.001 | [6] 0.023 | [7] -0.011 | [8] -0.014 | [9] -0.008 | [10] -0.01

GAPDH (UniProt P04406)
inactive: [1] 0.045 | [2] -0.026 | [3] -0.001 | [4] -0.023 | [5] 0 | [6] 0.114 | [7] 0.042 | [8] 0 | [9] -0.019 | [10] 0.018

EMC7 (UniProt Q9NPA0)
inactive: [1] 0.047 | [2] -0.015 | [3] -0.022 | [4] 0.027 | [5] 0.001 | [6] -0.006 | [7] -0.014 | [8] -0.003 | [9] 0.014 | [10] -0.073

EXOC4 (UniProt Q96A65)
inactive: [1] 0.015 | [2] -0.012 | [3] -0.083 | [4] 0.015 | [5] 0.072 | [6] -0.009 | [7] -0.036 | [8] 0.053 | [9] 0.013 | [10] -0.068

GEMIN5 (UniProt Q8TEQ6)
Chain of UniProt Q8TEQ6 (Q8TEQ6 whole entry, looked up): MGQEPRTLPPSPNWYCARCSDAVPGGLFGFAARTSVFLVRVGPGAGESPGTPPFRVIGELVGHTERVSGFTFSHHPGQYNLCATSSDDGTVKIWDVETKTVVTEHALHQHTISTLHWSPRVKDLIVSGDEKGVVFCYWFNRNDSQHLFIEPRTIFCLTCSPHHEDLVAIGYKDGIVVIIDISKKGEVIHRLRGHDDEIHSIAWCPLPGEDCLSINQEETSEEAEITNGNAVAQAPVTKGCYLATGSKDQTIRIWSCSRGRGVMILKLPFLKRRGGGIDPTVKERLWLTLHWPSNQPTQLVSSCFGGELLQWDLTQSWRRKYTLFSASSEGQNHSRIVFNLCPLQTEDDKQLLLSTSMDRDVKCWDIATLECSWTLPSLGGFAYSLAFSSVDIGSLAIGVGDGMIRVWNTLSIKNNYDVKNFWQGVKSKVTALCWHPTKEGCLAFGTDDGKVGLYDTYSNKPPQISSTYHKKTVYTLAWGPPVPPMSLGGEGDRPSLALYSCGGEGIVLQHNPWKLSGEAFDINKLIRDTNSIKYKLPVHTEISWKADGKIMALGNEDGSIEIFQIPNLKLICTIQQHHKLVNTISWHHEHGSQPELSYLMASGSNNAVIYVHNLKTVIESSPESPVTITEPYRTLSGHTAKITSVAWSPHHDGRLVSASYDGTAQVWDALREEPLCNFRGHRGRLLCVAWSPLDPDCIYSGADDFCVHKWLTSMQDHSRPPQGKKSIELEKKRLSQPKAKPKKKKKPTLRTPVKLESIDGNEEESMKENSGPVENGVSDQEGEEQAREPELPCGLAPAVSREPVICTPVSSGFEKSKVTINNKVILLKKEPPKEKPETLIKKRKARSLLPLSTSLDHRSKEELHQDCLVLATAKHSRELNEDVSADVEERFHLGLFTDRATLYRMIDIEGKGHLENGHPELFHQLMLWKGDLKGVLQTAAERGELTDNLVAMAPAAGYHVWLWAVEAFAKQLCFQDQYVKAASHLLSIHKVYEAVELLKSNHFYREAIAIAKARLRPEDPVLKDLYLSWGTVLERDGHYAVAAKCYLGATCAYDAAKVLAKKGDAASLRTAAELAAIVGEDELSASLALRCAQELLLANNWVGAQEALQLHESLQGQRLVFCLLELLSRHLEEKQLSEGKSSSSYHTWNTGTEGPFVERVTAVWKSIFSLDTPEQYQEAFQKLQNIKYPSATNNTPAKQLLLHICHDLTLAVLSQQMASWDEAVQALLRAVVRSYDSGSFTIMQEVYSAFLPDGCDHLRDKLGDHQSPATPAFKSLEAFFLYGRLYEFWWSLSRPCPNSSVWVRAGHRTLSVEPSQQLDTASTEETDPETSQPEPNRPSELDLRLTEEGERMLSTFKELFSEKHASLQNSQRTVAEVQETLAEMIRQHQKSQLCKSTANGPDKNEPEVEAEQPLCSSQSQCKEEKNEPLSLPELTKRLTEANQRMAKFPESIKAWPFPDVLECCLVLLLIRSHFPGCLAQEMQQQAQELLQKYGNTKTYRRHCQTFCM
inactive: [1] -0.003 | [2] -0.001 | [3] -0.046 | [4] 0.001 | [5] 0.037 | [6] -0.102 | [7] 0.015 | [8] 0.031 | [9] 0.003 | [10] -0.027

ERBIN isoform 8 (UniProt Q96RT1)
inactive: [1] 0.012 | [2] -0.027 | [3] 0.051 | [4] -0.015 | [5] 0.018 | [6] -0.029 | [7] -0.005 | [8] 0.018 | [9] 0 | [10] 0.001

DTWD1 (UniProt Q8N5C7)
inactive: [1] 0.007 | [2] -0.039 | [3] -0.034 | [4] 0.01 | [5] -0.02 | [6] -0.067 | [7] -0.007 | [8] 0.002 | [9] -0.008 | [10] 0.049

EPN2 (UniProt O95208)
inactive: [1] -0.001 | [2] 0.01 | [3] -0.011 | [4] 0.017 | [5] 0.054 | [6] -0.016 | [7] -0.07 | [8] 0.021 | [9] 0.01 | [10] -0.016

ECH1 (UniProt Q13011)
inactive: [1] -0.008 | [2] -0.019 | [3] 0.195 | [4] -0.003 | [5] 0.02 | [6] -0.008 | [7] 0.022 | [8] 0.001 | [9] -0.022 | [10] 0.193

EXOC5 (UniProt O00471)
inactive: [1] 0.008 | [2] -0.025 | [3] -0.063 | [4] -0.003 | [5] 0.047 | [6] -0.044 | [7] 0.006 | [8] 0.014 | [9] 0.01 | [10] 0.002
